# Laboratory results from the supplement of paper PMC8728848.
# The sample as a whole holds a higher share of the strongest signals than the screen did.
# B1: FGF1 (Homo sapiens), P05230 (protein)
# chain: MAEGEITTFTALTEKFNLPPGNYKKPKLLYSNGGHFLRILPDGTVDGTRDRSDQHIQLQLSAESVGEVYIKSTETGQYLAMTDGLLYGSQTPNEECLFLERLEENHYNTYISKHAEKNWFVGLKKNGSCKRGPRTHYGQAILFLPLPASSED
# Tests used:
# Assay in all cases: glycan array binding signal (z-score within array); higher = stronger binding
# Settings in all cases: glycan notation: IUPAC condensed, linker removed
# [1] = target: Fuc(a1-2)Gal(b1-3)GlcNAc(b1-2)Man(a1-3)[Fuc(a1-2)Gal(b1-3)GlcNAc(b1-2)Man(a1-6)]Man(b1-4)GlcNAc(b1-4)[Fuc(a1-6)]GlcNAc
# Procedure, shortened: (§1)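 The Consortium for Functional Glycomics database supplied 3228 glycan arrays, of which those lacking an available protein sequence were dropped. The binding signal, a within-array Z-score, was averaged across arrays of the same protein sequence and across linkers. Negative scores can be read as non-binding.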
# [2] = target: Fuc(a1-2)Gal(b1-3)[Fuc(a1-4)]GlcNAc(b1-2)Man(a1-3)[Fuc(a1-2)Gal(b1-3)[Fuc(a1-4)]GlcNAc(b1-2)Man(a1-3)]Man(b1-4)GlcNAc(b1-4)GlcNAc
# Procedure, shortened: as §1
# [3] = target: Fuc(a1-2)Gal(b1-4)Glc
# Procedure, shortened: as §1
# [4] = target: Fuc(a1-2)Gal(b1-4)GlcNAc(b1-3)GalNAc
# Procedure, shortened: as §1
# [5] = target: Fuc(a1-2)Gal6S(b1-4)Glc
# Procedure, shortened: as §1
# [6] = target: Fuc(a1-2)Gal6S(b1-4)Glc6S
# Procedure, shortened: as §1
# [7] = target: Fuc(a1-2)[GalNAc(a1-3)]Gal(b1-4)GlcNAc(b1-3)GalNAc
# Procedure, shortened: as §1
# [8] = target: Fuc(a1-3)[Gal(b1-4)]GlcNAc(b1-6)GalNAc
# Procedure, shortened: as §1
# [9] = target: Fuc(a1-3)[Gal3S(b1-4)]GlcNAc6S
# Procedure, shortened: as §1
# [10] = target: Gal(a1-3)Gal(b1-3)GlcNAc(b1-3)GalNAc
# Procedure, shortened: as §1
# [11] = target: Gal(a1-3)Gal(b1-3)[Fuc(a1-4)]GlcNAc(b1-2)Man(a1-3)[Gal(a1-3)Gal(b1-3)[Fuc(a1-4)]GlcNAc(b1-2)Man(a1-6)]Man(b1-4)GlcNAc(b1-4)GlcNAc
# Procedure, shortened: as §1
# [12] = target: Gal(a1-3)Gal(b1-4)GlcNAc(b1-3)GalNAc
# Procedure, shortened: as §1
# [13] = target: Gal(a1-4)Gal(b1-4)GlcNAc
# Procedure, shortened: as §1
# [14] = target: Gal(a1-4)Gal(b1-4)GlcNAc(b1-3)Gal(b1-4)Glc
# Procedure, shortened: as §1
# [15] = target: Gal(b1-3)[Fuc(a1-4)]GlcNAc(b1-2)Man
# Procedure, shortened: as §1
# [16] = target: Gal(b1-3)[Fuc(a1-4)]GlcNAc(b1-2)Man(a1-3)[Gal(b1-3)[Fuc(a1-4)]GlcNAc(b1-2)Man(a1-6)]Man(b1-4)GlcNAc(b1-4)[Fuc(a1-6)]GlcNAc
# Procedure, shortened: as §1
# [17] = target: Gal(b1-4)GalNAc(a1-3)[Fuc(a1-2)]Gal(b1-4)GlcNAc
# Procedure, shortened: as §1
# [18] = target: Gal(b1-4)GlcNAc
# Procedure, shortened: as §1
# [19] = target: Gal(b1-4)GlcNAc(a1-6)Gal(b1-4)GlcNAc
# Procedure, shortened: as §1
# [20] = target: Gal(b1-4)GlcNAc(b1-3)Gal(b1-4)GlcNAc(b1-3)Gal(b1-4)GlcNAc(b1-2)Man(a1-3)[Gal(b1-4)GlcNAc(b1-3)Gal(b1-4)GlcNAc(b1-3)Gal(b1-4)GlcNAc(b1-2)Man(a1-6)]Man(b1-4)GlcNAc(b1-4)[Fuc(a1-6)]GlcNAc
# Procedure, shortened: as §1
# [21] = target: Gal(b1-4)GlcNAc(b1-3)Gal(b1-4)GlcNAc(b1-3)Gal(b1-4)GlcNAc(b1-3)Gal(b1-4)GlcNAc(b1-2)Man(a1-3)[Gal(b1-4)GlcNAc(b1-3)Gal(b1-4)GlcNAc(b1-3)Gal(b1-4)GlcNAc(b1-3)Gal(b1-4)GlcNAc(b1-2)Man(a1-6)]Man(b1-4)GlcNAc(b1-4)[Fuc(a1-6)]GlcNAc
# Procedure, shortened: as §1
# [22] = target: Gal(b1-4)GlcNAc(b1-3)Gal(b1-4)GlcNAc(b1-3)[Gal(b1-4)GlcNAc(b1-3)Gal(b1-4)GlcNAc(b1-6)]GalNAc
# Procedure, shortened: as §1
# [23] = target: Gal3S(b1-3)[Fuc(a1-4)]GlcNAc
# Procedure, shortened: as §1
# [24] = target: Gal3S(b1-4)Glc
# Procedure, shortened: as §1
# [25] = target: Gal3S6S(b1-4)GlcNAc6S
# Procedure, shortened: as §1
# [26] = target: GalNAc(b1-4)GlcNAc(b1-2)Man(a1-3)[GalNAc(b1-4)GlcNAc(b1-2)Man(a1-6)]Man(b1-4)GlcNAc(b1-4)GlcNAc
# Procedure, shortened: as §1
# [27] = target: GalNAc(b1-4)GlcNAc6S
# Procedure, shortened: as §1
# [28] = target: GlcNAc(a1-4)Gal(b1-4)GalNAc
# Procedure, shortened: as §1
# [29] = target: GlcNAc(a1-4)Gal(b1-4)GlcNAc(b1-3)Gal(b1-4)[Fuc(a1-3)]GlcNAc(b1-3)Gal(b1-4)[Fuc(a1-3)]GlcNAc
# Procedure, shortened: as §1
# [30] = target: GlcNAc(b1-2)[GlcNAc(b1-4)]Man(a1-3)[GlcNAc(b1-4)][GlcNAc(b1-2)[GlcNAc(b1-6)]Man(a1-6)]Man(b1-4)GlcNAc(b1-4)GlcNAc
# Procedure, shortened: as §1
# [31] = target: GlcNAc(b1-2)[GlcNAc(b1-6)]Man(a1-6)[GlcNAc(b1-4)][GlcNAc(b1-2)Man(a1-3)]Man(b1-4)GlcNAc(b1-4)GlcNAc
# Procedure, shortened: as §1
# [32] = target: GlcNAc(b1-3)Fuc
# Procedure, shortened: as §1
# [33] = target: GlcNAc(b1-3)Gal
# Procedure, shortened: as §1
# [34] = target: GlcNAc(b1-3)Gal(b1-4)GlcNAc(b1-3)Gal(b1-4)GlcNAc(b1-2)Man(a1-3)[GlcNAc(b1-3)Gal(b1-4)GlcNAc(b1-3)Gal(b1-4)GlcNAc(b1-2)Man(a1-6)]Man(b1-4)GlcNAc(b1-4)[Fuc(a1-6)]GlcNAc
# Procedure, shortened: as §1
# [35] = target: GlcNAc(b1-3)Gal(b1-4)GlcNAc(b1-3)Gal(b1-4)GlcNAc(b1-3)Gal(b1-4)GlcNAc(b1-2)Man(a1-3)[GlcNAc(b1-3)Gal(b1-4)GlcNAc(b1-3)Gal(b1-4)GlcNAc(b1-3)Gal(b1-4)GlcNAc(b1-2)Man(a1-6)]Man(b1-4)GlcNAc(b1-4)[Fuc(a1-6)]GlcNAc
# Procedure, shortened: as §1
# [36] = target: Kdn(a2-3)Gal(b1-4)Glc
# Procedure, shortened: as §1
# [37] = target: Man(a1-2)Man(a1-3)[Man(a1-2)Man(a1-6)]Man
# Procedure, shortened: as §1
# [38] = target: Neu5Ac(a2-3)Gal(b1-3)GlcNAc(b1-2)Man(a1-3)[Neu5Ac(a2-3)Gal(b1-3)GlcNAc(b1-2)Man(a1-6)]Man(b1-4)GlcNAc(b1-4)GlcNAc
# Procedure, shortened: as §1
# [39] = target: Neu5Ac(a2-3)Gal(b1-3)GlcNAc(b1-3)Gal(b1-3)GlcNAc
# Procedure, shortened: as §1
# [40] = target: Neu5Ac(a2-3)Gal(b1-3)GlcNAc(b1-3)GalNAc
# Procedure, shortened: as §1
# [41] = target: Neu5Ac(a2-3)Gal(b1-4)GlcNAc(b1-2)Man
# Procedure, shortened: as §1
# [42] = target: Neu5Ac(a2-3)Gal(b1-4)GlcNAc(b1-3)Gal(b1-3)GlcNAc
# Procedure, shortened: as §1
# [43] = target: Neu5Ac(a2-3)Gal(b1-4)[Fuc(a1-3)]GlcNAc(b1-6)[Gal(b1-3)]GalNAc
# Procedure, shortened: as §1
# [44] = target: Neu5Ac(a2-3)Gal(b1-4)[Fuc(a1-3)]GlcNAc(b1-6)[Neu5Ac(a2-3)Gal(b1-3)]GalNAc
# Procedure, shortened: as §1
# [45] = target: Neu5Ac(a2-3)[GalNAc(b1-4)]Gal(b1-4)GlcNAc(b1-3)GalNAc
# Procedure, shortened: as §1
# [46] = target: Neu5Ac(a2-6)Gal(b1-4)Glc
# Procedure, shortened: as §1
# [47] = target: Neu5Ac(a2-6)Gal(b1-4)GlcNAc(b1-6)GalNAc
# Procedure, shortened: as §1
# [48] = target: Neu5Ac9Ac(a2-3)Gal(b1-3)GlcNAc
# Procedure, shortened: as §1
# [49] = target: Neu5Ac9Ac(a2-3)Gal(b1-4)GlcNAc
# Procedure, shortened: as §1
# [50] = target: Neu5Gc(a2-8)Neu5Gc(a2-6)Gal(b1-4)GlcNAc
# Procedure, shortened: as §1
binder,measurement,setting,value
B1,glycan array binding signal (z-score),[1],0.366
same,glycan array binding signal (z-score),[2],2.84
same,glycan array binding signal (z-score),[3],-0.358
same,glycan array binding signal (z-score),[4],1.33
same,glycan array binding signal (z-score),[5],0.397
same,glycan array binding signal (z-score),[6],0.797
same,glycan array binding signal (z-score),[7],-0.242
same,glycan array binding signal (z-score),[8],1.04
same,glycan array binding signal (z-score),[9],1.09
same,glycan array binding signal (z-score),[10],0.646
same,glycan array binding signal (z-score),[11],3.56
same,glycan array binding signal (z-score),[12],-0.582
same,glycan array binding signal (z-score),[13],0.333
same,glycan array binding signal (z-score),[14],0.423
same,glycan array binding signal (z-score),[15],3.59
same,glycan array binding signal (z-score),[16],3.02
same,glycan array binding signal (z-score),[17],-0.949
same,glycan array binding signal (z-score),[18],-0.031
same,glycan array binding signal (z-score),[19],-0.827
same,glycan array binding signal (z-score),[20],2.98
same,glycan array binding signal (z-score),[21],1.05
same,glycan array binding signal (z-score),[22],1.64
same,glycan array binding signal (z-score),[23],3.14
same,glycan array binding signal (z-score),[24],-0.046
same,glycan array binding signal (z-score),[25],1.04
same,glycan array binding signal (z-score),[26],6.98
same,glycan array binding signal (z-score),[27],-0.848
same,glycan array binding signal (z-score),[28],0.705
same,glycan array binding signal (z-score),[29],1.24
same,glycan array binding signal (z-score),[30],-0.751
same,glycan array binding signal (z-score),[31],-0.832
same,glycan array binding signal (z-score),[32],0.25
same,glycan array binding signal (z-score),[33],-0.782
same,glycan array binding signal (z-score),[34],-0.417
same,glycan array binding signal (z-score),[35],1.12
same,glycan array binding signal (z-score),[36],3.53
same,glycan array binding signal (z-score),[37],-0.916
same,glycan array binding signal (z-score),[38],4.88
same,glycan array binding signal (z-score),[39],-0.881
same,glycan array binding signal (z-score),[40],-0.187
same,glycan array binding signal (z-score),[41],5.56
same,glycan array binding signal (z-score),[42],-0.884
same,glycan array binding signal (z-score),[43],0.146
same,glycan array binding signal (z-score),[44],0.465
same,glycan array binding signal (z-score),[45],-0.27
same,glycan array binding signal (z-score),[46],0.536
same,glycan array binding signal (z-score),[47],4.24
same,glycan array binding signal (z-score),[48],1.47
same,glycan array binding signal (z-score),[49],-0.689
same,glycan array binding signal (z-score),[50],-0.059
